AMA1 RON2 block – inhibitors of Plasmodium falciparum AMA1-RON2 interaction | AlphaScreen AMA1-biotinylated RON2 peptide binding | Potency, µM (series often up to 58.2 µM), for inactives: top-dose activity change, negative = inhibition, usual class: inhibitors | AID 720542 | actives 0.2% (n = 360,000);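 also: potency is read from the fitted curve at half-maximal effect; 0% = vehicle wells and -100% = peptide control; nearly all actives have a fitted effect of over 45% in size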
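AMA1 (3D7) with his tag at 25 nM final met compounds first, then biotinylated RON2 peptide at 25 nM; detection used donor plus acceptor beads, 10 µg/mL apiece, read by AlphaScreen after 30 min at room temperature.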
HCV inh – HCV inhibition; Huh7.5.1 HCVcc-Cre infection, luciferase reporter, 44 h; Potency, µM (highest dose often 41.8 µM), for the others: top-dose activity change, negative = inhibition, most hits filed as inhibitors; actives 3.4% (n = 340,000); also: potency is read from the fitted curve at half-maximal effect; % is scaled to controls: 0 for no effect and ±100 for the full control effect
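Seed cells (1,000/well) for 4 h; treat with compound and infect with HCVcc-Cre, moi about 0.5. Incubate 44 h, then detect luciferase activity.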
CHX counter – affects cycloheximide protein synthesis inhibition readout, counter-screen; max response, %; actives 12% (n = 300,000); cell reporter, cycloheximide protein synthesis inhibition counterscreen; in the data active = max response mostly above about 13%, no sharp cut-off; inactive = mostly below about 14%; also: read at 38.3 µM for the half of the compounds with a filed dose; 0% is about no effect
Pf growth 96h – P. falciparum growth inhibition at 96 hours | actives 6.9% (n = 320,000) | Potency, µM (top dose mostly 28.7 µM), without a hit: at the highest dose activity change, negative = inhibition, hits mostly inhibitors | P. falciparum luciferase reporter growth, 96 h; also: potency is read from the fitted curve at half-maximal effect; % is scaled to controls: 0 for no effect and ±100 for the full control effect
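Two-generation exposure (96 h) targets delayed-death phenotype. Reporter parasites carrying integrated firefly luciferase, in red cells at 2% hematocrit and 0.05% parasitemia final, kept at 37 C, 5% CO2; luminescence loss indicates inhibition.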
Pf growth 48h – inhibits P. falciparum growth in the first generation, 48 h | P. falciparum luciferase growth in erythrocytes, 48 h | Potency, µM (series often up to 28.7 µM), for the others: top-dose activity change, negative = inhibition, actives largely listed as inhibitors | actives 5.9% (n = 310,000) | AID 504832; also: potency is read from the fitted curve at half-maximal effect; % is scaled to controls: 0 for no effect and ±100 for the full control effect
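Read-out is firefly luciferase luminescence from an integrated reporter in P. falciparum, so falling signal marks reduced parasite growth. Infected erythrocytes were at 2% hematocrit and 0.1% parasitemia (final) in Albumax-supplemented RPMI 1640.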
Shiga toxin inh – blocks Shiga toxin action in Vero cells | actives 9.2% (n = 290,000) | inhibition, % at 38.7 µM | Vero cells, Shiga toxin protein synthesis inhibition reporter; in the data active = inhibition mostly above about 28%, no sharp cut-off; inactive = mostly below about 43%; also: 0% is about no effect
Numbers without * were called inactive; i = inactive; ? = inconclusive; . = no result given; ! = not confirmed by another sample; [ ] = dose if it differs, or a comment. A selection: hits, their analogues and other compounds. The true share with any hit is near 21%. Unless noted, calls follow the shape of the dose curve; as a rule, active = well fitted curve in the direction sought with a large enough effect; inconclusive = small, poorly fitted or top-dose-only effect, or another doubt; inactive = no such curve, though single readings can be large; an effect the other way counts as inactive or inconclusive.

SMILES	AMA1 RON2 block	HCV inh	CHX counter	Pf growth 96h	Pf growth 48h	Shiga toxin inh
CC1CC(C)CN(c2oc(-c3ccco3)nc2C#N)C1 (configuration not stated)	-25%	15%	13*	?	-29%	31
O=C(Nc1nc2ccccc2c(=O)s1)c1ccco1	-5%	-5%	-2	2%	2.1µM*	5
COC(=O)C1=C(c2ccc(OC)c(OC)c2)C[C@@H]2CC[C@H]1N2C(=O)NCCOc1ccccc1	-6%	-14%	.	?	-16%	.
COc1ccc(C(=O)c2coc(-c3ccccc3C(=O)O)c2C(=O)O)cc1	-12%	4%	5	25%	4%	5
O=c1[nH]c(CN2CCN(c3ccc(O)cc3)CC2)nc2scc(-c3ccc(Cl)cc3)c12	16%	6.3µM*	-3	?	3.7µM*	-12
O=C(Nc1ccccc1O)c1ccc(NS(=O)(=O)c2cccc3cccnc23)cc1	65%	-3%	-2	?	2.3µM*	25
CN1C2CCC1CC(OC(c1ccccc1)c1ccc(Cl)cc1)C2 (configuration not stated)	.	.	.	9%	4.8µM*	.
CC(C)Cc1csc(NC(=O)c2ccc(Br)cc2)c1C(=O)O	3%	9%	-2	59%	48%	8
CN(CCO)c1cccc2c1S(=O)(=O)N[C@@H](Cc1ccccc1)CO2	36%	.	.	.	.	.
COc1ccc(NC(=O)N2CCC(c3nc(-c4cccs4)no3)CC2)cc1	-8%	?	19*	0.52µM*	11%	11
O=C1CSC(=S)N1Nc1ccccc1	10%	9%	.	.	.	.
Cc1cccc(C)c1NC(=O)CN(C)C(=O)C1CCN(c2ncnc3sc(C)c(C)c23)CC1	-20%	?	.	7.4µM*	?	.
CC(=O)Nc1ccc2nc(NC(=O)COc3ccccc3Cl)sc2c1	3%	?	26*	i	28%	43*
O=C(NC1CCCCC1)N1CCCC(c2nc(-c3cccs3)no2)C1 (configuration not stated)	3%	?	-2	-20%	-5%	18
O=C(CSc1nnc(COc2cccc3cccnc23)o1)N1CCc2ccccc21	0%	2.2µM*	-1	-2%	25%	43
CCn1cc(C(=O)N(C)c2cc(C)ccc2OC)c2cc(OC)c(OC)cc2c1=O	14%	4%	-5	5%	.	-4
NC(Cc1ccc(F)cc1)c1csc(Nc2nccc(C(F)(F)F)n2)n1 (configuration not stated)	78%	.	.	.	.	.
COc1ccc(NC(=O)CCc2nc(-c3ccc(C)cc3)no2)cc1Cl	4%	?	18	.	36%	55
COC(=O)C1=C(c2ccc(OC)c(OC)c2)C[C@@H]2CC[C@H]1N2C(=O)NC1Cc2ccccc2C1	-5%	-23%	.	?	?	.
CCCCN(C(=O)c1cc(S(=O)(=O)N2CCCCCC2)ccc1OC)c1ccccc1	0%	?	.	?	?	.
COC(=O)c1ccc(CCc2cc(O)ccc2O)cc1	-3%	4µM*	.	.	.	.
COc1ccc(Cc2nnc(SC(C)C(=O)Nc3ccc(F)cc3Cl)o2)cc1 (configuration not stated)	8%	-13%[8.37 µM]	.	?	1%	.
Nc1ncncc1-c1ccc2ccccc2c1	3%	9%	-4	1%	-7%	-13
CC(C)(C)NC(=O)C(c1ccc(O)cc1)N(C(=O)CCC(=O)Nc1nccs1)c1ccc(F)cc1 (configuration not stated)	-4%	12%	1	10µM*	?	-14
Cn1c(=S)[nH]c(=O)c2ncc(=O)[nH]c21	-3%	8%	-1	6%	55%	-2
SMILES	AMA1 RON2 block	HCV inh	CHX counter	Pf growth 96h	Pf growth 48h	Shiga toxin inh
COc1ccc(C(=O)CC(=O)C(=O)Nc2cc(C)ccc2C)cc1	39%	-8%	-3	9.3µM*	.	4
O=C1CCCN1CCCn1cnc2c([nH]c3ccc(F)cc32)c1=O	3%	-5%	11	1%[5.75 µM]	30%	16
CCN(CC)S(=O)(=O)c1cc(NC(=O)c2ccc(-n3cncn3)c([N+](=O)[O-])c2)ccc1C	2%	11µM*	-2	15µM*	13µM*	26
CCOc1ccc(Nc2ccc(N3C(=O)CCC3=O)cc2[N+](=O)[O-])cc1	-9%	5%	-6	?	7%	-4
Cc1ccc(C(=O)c2coc3c2C(=O)C(=O)c2ccccc2-3)cc1	-8%	?	32*	-93%	.	42*
Cc1cc(C)c2c(n1)nn1c(NCCCN(C)C)cc(C)nc21	8%	22µM*	-3	?	-5%	-7
CCn1c(-c2cc(-c3ccc(OC(C)C)cc3)nc3ccccc23)n[nH]c1=S	56%	-3%	31*	1.5µM*	.	44
O=C(COC(=O)c1cccc(NC(=O)c2ccco2)c1)c1ccc(Br)cc1	5%	?	80*	200%	54%	117*
Cc1ccc(C(=O)Nc2nnc(-c3ccco3)o2)cc1C	40%[2.32 µM]	4%	22*	?	20%	57*
CC(C)CC(=O)Nc1ccc2ccccc2c1	-16%	4%	-2	30%	22%	92*!
O=C(N/N=C/c1cn[nH]c1-c1ccccc1)c1ccco1	3%	-8%	26*	-12%	-7%	72*
CCN1CCCC1Cn1cnc2c([nH]c3ccc(C)cc32)c1=O (configuration not stated)	11%	-28%	-2	?	29%	-7
NCCCN1CCN(c2ccccc2)CC1	-11%	?	1	?	?	-2

Screens (PubChem BioAssay)
